Only some compounds are listed: those with a hit (about 8% of all), similar ones and a draw of the others.
KB-V1 MDR tox: KB-V1 MDR subline cytotoxicity; KB-V1 MDR cells viability, CellTiter-Glo, 72 h; Potency, µM (highest dose often 46.1 µM), hits mostly cytotoxic; 400,000 compounds, 3.4% hits; also: % is scaled to controls: 0 for no effect and ±100 for the full control effect; nearly all actives have a fitted effect of over 60% in size
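Compound-treated KB-V1 multidrug-resistant cells, 72 h, 37 degrees C; viability by CellTiter-Glo. Fitted qHTS curves give the values.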
HT1080NT lethal: kills 2HG-producing HT-1080-NT fibrosarcoma cells; HT-1080-NT fibrosarcoma viability, CellTiter-Glo ATP luminescence, 48 h; Potency, µM (titrated, usually from 46.1 µM), without a hit: at the highest dose activity, negative = less viability, hits mostly cytotoxic; AID 686970; 360,000 compounds, 1.6% hits;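 also: NT is the 2HG producing partner of a matched IDH1 knockdown line; 0% = DMSO-treated cells and -100% = media-only wells without cells; nearly all actives have a fitted effect of over 55% in size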
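Compounds were tested in concentration-response format on HT-1080-NT cells for 48 hours at 37 degrees C. Cell viability came from CellTiter-Glo luminescence; curves were classified by r2, response magnitude and activity.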
SW480 rereplic: DNA re-replication induction in SW480 cells; SW480 DNA re-replication, Hoechst DNA content imaging, 48 h; Potency, µM (series often up to 46.1 µM), for the others: top-dose re-replication activation, most hits filed as activators; 340,000 compounds, 1.8% hits; also: % of control where 0% means no effect; nearly all actives have a fitted effect of over 55% in size
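Readout is total intensity of Hoechst-stained nuclei, excited at 405 nm and collected at 500-530 nm. Compound treatment lasted 48 hr at 37 C in 5% CO2 before staining.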
HT1080 IDH1KD tx: HT-1080 IDH1 knockdown cell toxicity (counter line); 360,000 compounds, 2% hits; HT-1080 IDH1 knockdown viability, ATP luminescence, 48 h; Potency, µM (highest dose often 46.1 µM), for inactives: at the top dose activity, negative = toxicity, usual class: cytotoxic;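 also: 0% = DMSO wells and -100% = cell-free medium wells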
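Knockdown cells (IDH1KD HT-1080) received compounds 2 h after plating at 750 cells/well and were kept 48 h at 37 °C in 5% FBS RPMI. A CellTiter-Glo luminescence read gave % activity for curve fitting.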
KB-3-1 tox: KB-3-1 parental cell cytotoxicity; KB-3-1 viability, CellTiter-Glo ATP luminescence, 72 h; Potency, µM (doses to about 46.1 µM), hits mostly cytotoxic; 400,000 compounds, 1.4% hits; also: % is scaled to controls: 0 for no effect and ±100 for the full control effect; nearly all actives have a fitted effect of over 60% in size
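Parental KB-3-1 adenocarcinoma cells in phenol-red-free DMEM with 10% FBS were pin-treated with compounds at several concentrations, incubated 72 h at 37 °C, and viability read by CellTiter-Glo luminescence; concentration-effect curves were fitted after normalization.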
MCF10A rereplic: inducers of DNA re-replication in MCF 10A breast cells; MCF 10A DNA re-replication, Hoechst nuclear intensity, 48 h; Potency, µM (series often up to 46.1 µM), inactives show top-dose activity, positive = re-replication, hits mostly activators; 350,000 compounds, 2.9% hits; AID 624296; also: % of control where 0% means no effect; nearly all actives have a fitted effect of over 50% in size
Active calls of the source: *; i = inactive; ? = inconclusive; / = not tested or not shown. Calls follow the shape of the dose curve; as a rule, active = well fitted curve in the direction sought with a large enough effect; inconclusive = small, poorly fitted or top-dose-only effect, or another doubt; inactive = no such curve, though single readings can be large; an effect the other way counts as inactive or inconclusive. Potency is read from the fitted curve at half-maximal effect.

SMILES	KB-V1 MDR tox	HT1080NT lethal	SW480 rereplic	HT1080 IDH1KD tx	KB-3-1 tox	MCF10A rereplic
O=C(CS(=O)c1ccc(C(F)(F)F)cc1[N+](=O)[O-])Oc1ccccc1 (stereo not drawn)	?	16.4µM*	?	16.4µM*	?	7.31µM*
COc1cc(/C=C2\C(=O)N(c3ccccc3)N=C2C)ccc1Oc1ccc([N+](=O)[O-])cc1[N+](=O)[O-]	i	-26.8%	-118.3%	?	i	9.2µM*
O=C(N/N=C/c1cn(-c2ccccc2)nc1-c1cccnc1)c1ccccc1	i	-25.0%	?	?	i	11.6µM*
Cc1nc(NC(=O)c2ccccc2)sc1Cc1ccc2c(c1)OCO2	?	?	25.9µM*	?	?	?
CCNC(=S)NNC(=O)c1csc(CC)c1	i	-6.5%	-1.1%	2.2%	?	4.9%
Cc1cc(Cl)ccc1NC(=O)CN1C(=O)CSc2ccc(S(=O)(=O)N(C)C)cc21	i	/	/	/	i	/
COc1ccc(C(=O)NNC(=O)CNC(=O)C2CCCCC2)cc1	i	-5.7%	-6.2%	3.0%	i	-10.7%
Cc1ccc(C(=O)NC2CC2)cc1S(=O)(=O)N1CCOCC1	i	2.4%	-5.0%	9.0%	i	-7.4%
Cc1sc2ncn(CC(=O)NCC(=O)N(C)C3CCCCC3)c(=O)c2c1C	23.1µM*	-1.8%	-8.5%	-4.0%	i	0.9%
O=C(NCc1ccccc1)C1c2ccccc2OCC(=O)N1Cc1ccco1 (stereo not drawn)	i	11.5%	/	7.1%	i	/
COc1ccc(/C=N/n2c(-c3ccco3)nc3ccccc3c2=O)cc1	i	6.2%	-1.1%	6.4%	i	-0.2%
CCOc1sc2nc(C)n(CC(=O)Nc3cccc(C)c3)c(=O)c2c1C	i	/	/	/	i	/
Cc1ccc(S(=O)(=O)NCCc2csc3nc(-c4ccccc4C)nn23)cc1	i	/	/	/	i	/
COc1ccccc1CNC(=O)c1cc2sccc2n1Cc1ccc(Cl)cc1	i	/	/	/	i	/
O=C(NCCCc1ccccc1)c1ccccc1O	?	-10.7%	?	?	i	14.6µM*
O=C(Nc1ccc(S(=O)(=O)N2CCCC2)cc1)c1ccc(OCC2CCCO2)cc1 (stereo not drawn)	?	?	-2.3%	?	20.6µM*	13.6%
NC(Cc1ccccc1)c1csc(NC(=O)c2cccc(OC(F)(F)F)c2)n1 (stereo not drawn)	?	14.6µM*	/	?	?	/
COc1ccc2c(c1)/C(=C/c1cc(OC)c(OC)c(OC)c1)C(=O)N2	?	5.8µM*	2.59µM*	5.8µM*	2.31µM*	?
CCc1ccc(CN2CCN(S(=O)(=O)Cc3ccccc3)CC2)cc1	10.3µM*	-17.9%	-1.8%	-19.4%	i	26.5%
COc1cccc(CN2CCN(c3cccc(C(F)(F)F)c3)CC2)c1OC	20.6µM*	2.8%	14.9%	-4.3%	i	?
c1cc2c(c(CC3CO3)c1CC1CO1)OCCOCCOCCOCCO2 (stereo not drawn)	i	-0.1%	/	0.4%	i	/
COc1ccc(CC(N)c2csc(NC(=O)C(c3ccccc3)c3ccccc3)n2)cc1 (stereo not drawn)	20.6µM*	?	/	20.6µM*	?	/
COc1cc(/C=C2\N=C(c3ccccc3)NNC2=O)cc(OC)c1OC	4.11µM*	4.61µM*	5.8µM*	3.26µM*	4.61µM*	1.84µM*
COC(=O)CSc1ccccc1C(=O)OC	i	8.3%	0.9%	-2.2%	i	-5.7%
c1ccc(CN2CCOCC2)cc1	i	-2.7%	?	11.5%	i	7.7%
SMILES	KB-V1 MDR tox	HT1080NT lethal	SW480 rereplic	HT1080 IDH1KD tx	KB-3-1 tox	MCF10A rereplic
C/C(CC(=O)Nc1ccc(C)c(Cl)c1)=N\NC(=O)c1ccccn1	i	12.4%	-21.7%	-0.1%	i	-28.3%
COC(=O)c1scc(C#N)c1N/N=C(\C#N)S(=O)(=O)c1ccc(Cl)cc1	8.2µM*	?	-9.8%	?	?	13µM*
Cc1cnc(NC(=O)Cc2ccc(S(=O)(=O)N3CCOCC3)s2)s1	23.1µM*	9.7%	-5.0%	19.1%	i	-1.0%
COc1ccc(/C=C/C(=O)c2ccc(NC3=NCCCS3)cc2)cc1OC	?	?	?	?	i	?
COc1ccc(OC)c(-c2cc(C3CCN(c4cc(Cl)nc(N)n4)CC3)[nH]n2)c1	3.26µM*	-11.1%	?	?	7.31µM*	20.6µM*
CN(C)CCSc1nc(O)c(-c2ccccc2)c(=O)n1-c1ccccc1	i	2.8%	-9.7%	7.7%	i	-2.0%
O=C(COC(=O)c1ccc([N+](=O)[O-])o1)NC1CCCC1	?	2.4%	-2.9%	3.5%	i	-1.0%
N#Cc1c(-c2ccccc2)c(C#N)c2nc3ccccc3n2c1N	i	-4.3%	25.2%	-1.7%	i	9.8%

High-throughput results deposited in PubChem by National Center for Advancing Translational Sciences (NCATS).
